TRPV1 agonist: HTS Assay for Compounds that Act as Agonists of the Vanilloid Receptor 1. activation, % at 8.33 µM. Transient receptor potential cation channel subfamily V member 1 (Homo sapiens), Q8NER1. 320,000 compounds, 0.19% hits. TRPV1-expressing cells, Fluo-8 calcium influx, agonist mode; in the data active = activation above about 80%; inconclusive = between about 30% and that limit; note: 0% is about no effect
Target sequence (Q8NER1 whole entry, looked up): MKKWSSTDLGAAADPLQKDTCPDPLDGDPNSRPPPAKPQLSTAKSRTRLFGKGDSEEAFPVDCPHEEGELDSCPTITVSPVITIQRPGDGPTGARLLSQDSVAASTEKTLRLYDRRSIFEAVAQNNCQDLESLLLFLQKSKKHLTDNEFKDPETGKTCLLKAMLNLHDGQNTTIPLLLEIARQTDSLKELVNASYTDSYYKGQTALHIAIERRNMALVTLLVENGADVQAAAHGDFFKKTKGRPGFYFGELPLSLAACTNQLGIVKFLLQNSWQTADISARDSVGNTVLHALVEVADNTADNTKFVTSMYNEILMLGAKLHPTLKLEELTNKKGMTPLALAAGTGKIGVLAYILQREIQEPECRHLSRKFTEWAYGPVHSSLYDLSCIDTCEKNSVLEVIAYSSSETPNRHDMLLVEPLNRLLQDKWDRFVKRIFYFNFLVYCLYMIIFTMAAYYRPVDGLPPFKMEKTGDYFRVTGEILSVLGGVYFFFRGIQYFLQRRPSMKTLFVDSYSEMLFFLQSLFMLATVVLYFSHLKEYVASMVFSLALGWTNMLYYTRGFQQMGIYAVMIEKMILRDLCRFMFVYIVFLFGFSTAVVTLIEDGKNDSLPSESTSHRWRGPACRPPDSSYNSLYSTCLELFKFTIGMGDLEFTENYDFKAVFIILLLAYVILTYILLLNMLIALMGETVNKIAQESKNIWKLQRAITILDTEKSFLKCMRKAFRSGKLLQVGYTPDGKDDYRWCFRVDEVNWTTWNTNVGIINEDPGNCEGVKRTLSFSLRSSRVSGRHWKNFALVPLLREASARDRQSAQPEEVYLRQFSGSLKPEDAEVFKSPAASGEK
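TRPV1-expressing cells were cultured overnight at 35.5C and loaded with Fluo-8 calcium dye for 40 to 90 min at room temperature. After a 10 s baseline, compound was added and calcium influx was read kinetically for 3 min (ex 480/em 520 nm).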
FUS yeast rescue: qHTS for Suppressors of FUS Proteinopathy: Primary screen using FUS-linked yeast assay; S. cerevisiae FUS-expressing, growth rescue, OD600, 24 h; Potency, µM (doses to about 76.6 µM), usual class: activators; 390,000 compounds, 0.24% hits;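 note: potency is the fitted concentration of half-maximal effect; plate controls were DMSO vehicle for no effect and reference control for full effect; nearly all actives have a fitted effect of over 55% in size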
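Compound concentration series was pinned onto galactose-induced FUS-expressing yeast seeded at OD 0.005. Plates sat 24hr at 30C; absorbance at 600 nm gave growth. DMSO served as background control.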
Giardia killer: Small Molecules that selectively kill Giardia lamblia: qHTS; Giardia lamblia trophozoite viability; activity change, % at 7.66 µM, hits read low; 340,000 compounds, 0.15% hits; in the data active = activity change below about -80%; inconclusive = between about -30% and that limit;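 note: parasites exposed to compound for two days anaerobically before the ATP read; % is set by controls: 0 for no effect and ±100 for the full control effect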
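Anaerobic 48 hrs incubation at 37 deg C of 100 trophozoites/well with test compounds; ATPLite 1-Step luminescence, 15-30 min RT, reports cellular ATP as viability.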
TRPV1 potentiator: HTS Assay for Compounds that Act as Potentiators of the Vanilloid Receptor 1; TRPV1-expressing cells, Fluo-8 calcium influx, capsaicin EC20 potentiation; potentiation, % at 8.33 µM; 320,000 compounds, 0.02% hits; AID 540277, 2011; in the data active = potentiation above about 80%; inconclusive = between about 30% and that limit; note: 0% is about no effect
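Fluo-8 calcium influx in TRPV1-expressing cells, kinetic read (ex 480/em 520 nm). Compound added and read 3 min for agonist activity, followed by capsaicin at EC20 final and 2 min further read for enhancement.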
ELG1 repair inh: qHTS screen for small molecules that inhibit ELG1-dependent DNA repair in human embryonic kidney (HEK293T) cells expressing luciferase-tagged ELG1. HEK293T ELG1-luciferase reporter, luminescence, 16 h; DNA damage induced by 5-fluorouridine. Potency, µM (top dose mostly 46.1 µM), for inactives: at the top dose activity change, negative = inhibition, usual class: inhibitors. 330,000 compounds, 2.3% hits. AID 504467, 2011; note: potency is the fitted concentration of half-maximal effect; % is set by controls: 0 for no effect and ±100 for the full control effect; nearly all actives have a fitted effect of over 55% in size
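5-Fluorouridine DNA damage + compound/DMSO, 2,000 cells/well, 16 h, 37 °C/5% CO2. ONE-Glo, 30 min RT, luminescence. Readout = decrease in reporter signal.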
* = called active by the depositor; i = inactive; ? = inconclusive; · = no result given. Hits are enriched below; roughly 2.3% of the tested compounds scored in any of these assays. Unless noted, calls come from the whole dose curve; as a rule, active = well fitted curve in the direction sought with a large enough effect; inconclusive = small, poorly fitted or top-dose-only effect, or another doubt; inactive = no such curve, though single readings can be large; an effect the other way counts as inactive or inconclusive.

SMILES | TRPV1 agonist | FUS yeast rescue | Giardia killer | TRPV1 potentiator | ELG1 repair inh
CCOCCn1c(CN(Cc2ccccc2)Cc2ccccc2)nc2c1c(=O)n(C)c(=O)n2C | ? | ? | 13 | -24 | 18µM*
O=C(Nc1cccc(Cl)c1)C1CC1c1ccccc1 (configuration not stated) | · | i | -5 | · | ·
CC(=O)c1ccc(N=Cc2c(O)n(-c3cc(Cl)ccc3N3CCOCC3)c(=O)c3ccccc23)cc1 | 20 | i | -19 | -4 | 7.3µM*
Cc1cc(C)n2nc(CNC(=O)c3cccc(N(C)C)c3)nc2n1 | · | i | · | · | ·
O=C(Cn1ccnc1[N+](=O)[O-])NCc1ccccc1 | 2 | i | -83* | 3 | 9%
CC1C/C(=C/c2ccncc2)C(=O)/C(=C/c2ccncc2)C1 (configuration not stated) | 1 | i | ? | 10 | 21µM*
COc1ccc(CN(C)c2ccc(-c3nc(-c4ccc(OC)c(OC)c4)no3)cc2[N+](=O)[O-])cc1 | · | i | · | · | ·
CCOc1ccc(-n2c(SCC(=O)Nc3ccc4c(c3)OCCO4)nnc2-c2ccncc2)cc1 | · | i | · | · | ·
Cc1ccc(-n2c(-c3ccccc3)c[n+]3c2CCC3)cc1 | -1 | i | -8 | 2 | 1.6µM*
CCc1ccccc1NC(=O)C1CCCN(c2nnc(-n3c(C)ccc3C)s2)C1 (configuration not stated) | · | i | · | · | ·
Cc1ccc(-n2c(-c3ccc(Cl)cc3)c[n+]3c2CCC3)cc1 | 1 | i | 10 | 3 | 2.9µM*
COc1ccc(-c2cn(-c3ccccc3)c3[n+]2CCS3)cc1 | -3 | i | 11 | -6 | ?
CCOC(=O)CSc1nc(-c2ccc(F)cc2)cc(C(F)(F)F)c1C#N | · | i | · | · | ·
COc1cccc(N2CC(O)Cn3c2nc2c3c(=O)n(CCCc3ccccc3)c(=O)n2C)c1 (configuration not stated) | 1 | i | 3 | ? | 23µM*
Cc1cc[n+](C(C)C(=O)c2ccc(-c3ccccc3)cc2)cc1 (configuration not stated) | 2 | i | 9 | -10 | 2.1µM*
CCOc1ccc(C(C)NC(=S)NC2CCCCC2)cc1OCC (configuration not stated) | 30 | i | 8 | -12 | 23µM*
CC(C)NC(=O)C1(C)CCN1Cc1ccc(Cl)cc1 (configuration not stated) | · | i | · | · | ·
COc1ccc(CCNC(=O)CN2C(=O)NC(c3ccccc3)(c3ccccc3)C2=O)cc1 | · | · | -10 | · | 26µM*
COc1ccc(N2CCN(C(CNS(=O)(=O)c3ccc4c(c3)OCCO4)c3ccco3)CC2)cc1 (configuration not stated) | 2 | i | -8 | 1 | 15µM*
O=C(Nc1ccccc1)c1ccc(NCC2CCCO2)c(S(=O)(=O)N2CCOCC2)c1 (configuration not stated) | -2 | i | 6 | 2 | 23µM*
C=Cc1ccc(Cn2c(C)c(CNCCc3ccc(OCC)cc3)c(C(=O)O)c2C)cc1 | · | i | · | · | ·
Cc1cc(C)n2nc(SCc3cccc(S(=O)(=O)N(C)C)c3)nc2n1 | -8 | i | -3 | 10 | -1%
CCCc1nc(SCC(=O)Nc2cc(C)on2)c2ccccc2n1 | -1 | i | -11 | -9 | 26µM*
CCOC(=O)Nc1ccc2c(COC(=O)C(NS(=O)(=O)c3ccc(Cl)cc3)C(C)O)cc(=O)oc2c1 (configuration not stated) | · | i | -5 | · | 21µM*
Fc1ccc(CNc2ncnc3nc[nH]c23)cc1 | · | · | -13 | · | ·
SMILES | TRPV1 agonist | FUS yeast rescue | Giardia killer | TRPV1 potentiator | ELG1 repair inh
Cc1cccc(N2CCN(C(=O)c3c(C)nn(Cc4ccccc4Cl)c3C)CC2)c1C | -1 | ? | 7 | 6 | 21µM*
CCOC(=O)c1cccc(NC(=O)CC(c2ccc(F)cc2)N2Cc3ccccc3C2=O)c1 (configuration not stated) | · | i | · | · | ·
Cc1cccc(NC(=O)c2ccc(S(=O)(=O)NCc3cccnc3)cc2)c1 | 2 | i | -5 | 6 | 15µM*
CC(=O)OCC(NC(=O)C1CCCN1C(=O)OC(C)(C)C)C1OC(n2cc(F)c(=O)[nH]c2=O)C(OC(C)=O)C1OC(C)=O (configuration not stated) | · | · | 21 | · | ·
O=C(CSc1nc(O)cc(=O)n1-c1ccccc1)Nc1ccc(Br)cn1 | -3 | 28µM* | 33 | 3 | -1%
O=C(CCCCCn1c(=O)[nH]c2ccccc2c1=O)N1CCN(c2ccc(Cl)cc2)CC1 | · | i | · | · | ·
CN(C)S(=O)(=O)c1cc(NC(=O)CSc2nn(-c3ccc(Cl)cc3)c(=S)s2)ccc1Cl | 0 | i | -14 | 10 | ?
COc1ccc(CC(=O)Nc2ccc(S(=O)(=O)N3CCCCC3)cc2)cc1OC | 88* | i | 3 | -12 | -1%
O=C(C1=NOC(CNc2ncc(C(F)(F)F)cc2Cl)C1)N1CCOCC1 (configuration not stated) | 121* | i | 1 | -9 | 4%
Cc1nn(-c2ccccc2)c(Cl)c1C(=O)N1CCN(c2ncnc3c2cnn3-c2ccccc2)CC1 | -3 | i | 1 | 5 | 7.3µM*
CCOc1ccc(CNC(=O)c2ccc3nc(C(C)C)oc3c2)cc1 | · | i | · | · | ·
CC(C)(C)C(=O)Nc1ccc(NC(=O)c2ccco2)nc1 | 0 | i | -94* | 28 | ?
COc1ccc(N=C2SC(CC(=O)Nc3ccccc3)C(=O)N2Cc2ccco2)cc1 (configuration not stated) | 21 | i | 30 | 7 | ?
COCCN(Cc1ccccc1)C(=O)c1cc(-c2ccc(OC)c(OC)c2)nc2ccccc12 | ? | i | 2 | -19 | 12µM*
CCN(c1ccccc1)S(=O)(=O)c1ccc(Cl)c(NC(=O)CNCc2ccccc2OC)c1 | · | · | 11 | · | 18µM*
O=C1c2ccccc2C(=O)N1c1ccc2ncccc2c1 | · | · | 2 | · | ·
O=C(CSc1ccc(-c2nc3ccccc3[nH]2)cn1)N1CCN(C(=O)c2ccco2)CC1 | 11 | 14µM* | -8 | 1 | 16µM*
O=C(COc1ccccc1C(=O)NCc1ccccn1)Nc1ccc(Br)cc1 | 29 | i | -4 | -12 | 16µM*

Source: PubChem
